{"source": "PubChem BioAssay AID1240", "about": "(Sanford-Burnham Center for Chemical Genomics, 2008)", "note": "Out of some 50,000 compounds screened, about 800 (1.6%) showed an effect of 50% or more. What follows is part of a selection rich in strong results, with near analogues and random picks from the rest.", "data": [{"target": "Bcl-2-like protein 10 (Homo sapiens) (UniProt Q9HD36)", "sequence (Q9HD36 whole entry, looked up)": "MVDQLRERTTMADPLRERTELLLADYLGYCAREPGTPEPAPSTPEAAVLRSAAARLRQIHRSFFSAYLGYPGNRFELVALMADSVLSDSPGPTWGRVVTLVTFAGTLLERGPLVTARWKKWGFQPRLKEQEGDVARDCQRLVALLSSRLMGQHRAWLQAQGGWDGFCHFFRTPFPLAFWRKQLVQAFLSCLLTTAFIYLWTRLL", "experiment": "TR3 peptide-Bcl-B binding displacers, biochemical primary FP assay, phenotype converters (AID 1240);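 also: 0% = Bcl-B with tracer peptide and DMSO and 100% = tracer peptide lacking Bcl-B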", "details": "GST-Bcl-B / FITC-TR3 peptide fluorescence polarization; stronger effect = higher value; compound at 3.75 mg/L", "units": {"displacement": "%"}, "values": [{"smiles": "COc1ccc(COCC(O)CN2CC(C)OC(C)C2)cc1OC", "note": "(stereo not drawn)", "displacement": 4}, {"smiles": "CC(NC(=O)c1cc2cc([N+](=O)[O-])ccc2oc1=O)c1ccccc1", "note": "(stereo not drawn)", "displacement": 12.2}, {"smiles": "COc1ccc(/C=C2/SC(=S)NC2=O)cc1OCc1ccc([N+](=O)[O-])cc1", "displacement": 76.9}, {"smiles": "O=C(/C=C/c1ccc(-c2ccccc2)o1)c1ccc(F)cc1", "displacement": 54.3}, {"smiles": "Cc1cccc(NC(=O)CCCN2C(=O)c3cccc4cccc(c34)C2=O)n1", "displacement": 0.6}, {"smiles": "COc1ccc(C(=O)Nc2sc3c(c2C#N)CCCCC3)cc1", "displacement": -3.4}, {"smiles": "Cc1ccc(/C=C/C(=O)c2c3c(c(C)[nH]c2=O)CCCC3)cc1", "displacement": 49.3}, {"smiles": "Cc1ccc2c(c1)NC(c1ccc(F)cc1)C1=C(CC(C)(C)CC1=O)N2", "note": "(stereo not drawn)", "displacement": 17.8}, {"smiles": "Cc1ccc(/C=N/NS(=O)(=O)c2ccc(C)cc2)cc1", "displacement": 8}, {"smiles": "COc1ccc(CC(=O)Nc2ccc(Br)c(C)c2)cc1", "displacement": 7.5}, {"smiles": "COc1ccc(-n2nc3cc(C)c(NC(=O)c4ccc(Br)o4)cc3n2)cc1", "displacement": 117}, {"smiles": "Cc1ccc(C(=O)O)cc1-n1c(C)ccc1C", "displacement": 83.2}, {"smiles": "CSc1ccc(/C=C(\\NC(=O)c2ccc(C)cc2)C(=O)Nc2cccc(F)c2)cc1", "displacement": 127}, {"smiles": "COC(=O)C1=C(C)N(c2ccc(Br)cc2)/C(=C\\c2ccc(OCC(=O)Nc3ccccc3OC)cc2)C1=O", "displacement": 20.3}, {"smiles": "COc1ccc(N2C(=O)NC(=O)/C(=C/c3ccc(-c4ccc(C(=O)O)cc4)o3)C2=O)cc1", "displacement": -10.9}, {"smiles": "O=c1[nH]c2ccccc2nc1/C=C(\\O)c1cccs1", "displacement": 98.7}, {"smiles": "O=C1NC(=S)N/C1=C/c1cccc(O)c1", "displacement": -6.7}, {"smiles": "O=C1C(=Cc2ccc(Sc3ccccc3)o2)C(=O)c2ccccc21", "displacement": 163}, {"smiles": "Cc1cc(/C=C2/NC(=O)NC2=O)c(C)n1-c1ccc(N2CCOCC2)cc1", "displacement": -5.1}, {"smiles": "COc1ccc(OC)c(N=Cc2c(O)n(-c3ccccc3C)c(=O)[nH]c2=O)c1", "displacement": 7.3}, {"smiles": "N#C/C(=C/c1ccc(Cl)cc1)C(=O)Nc1ccc(O)cc1", "displacement": 7.1}, {"smiles": "CCOC(=O)C(C(=O)OCC)=C1Sc2ccccc2N1C", "displacement": 13.4}, {"smiles": "O=C(O)/C=C/c1cccc(NS(=O)(=O)c2cccs2)c1", "displacement": -13}, {"smiles": "Cc1cc(/C=C2/NC(=S)NC2=O)c(C)n1-c1ccc(N2CCOCC2)cc1", "displacement": -9}, {"smiles": "CCOC(=O)c1sc(NC(=O)COc2ccc(Cl)cc2C)c(C(=O)OCC)c1C", "displacement": -5.1}, {"smiles": "O=C(NCC1CCCO1)c1ccc(F)c2ccccc12", "note": "(stereo not drawn)", "displacement": -13.5}, {"smiles": "Cc1ccc2c(nc3s/c(=C\\c4cccc(Cl)c4Cl)c(=O)n32)c1C", "displacement": -9.5}, {"smiles": "COC(=O)c1ccc(-n2ncnc2-c2ccc(Br)cc2)cc1", "displacement": -5.4}, {"smiles": "CC(=O)Nc1ccc(I)cc1C", "displacement": -5}, {"smiles": "COc1ccc(N2Cc3ccc(C(=O)NN)cc3C2)cc1", "displacement": -29.2}, {"smiles": "CC(NC(=O)COc1ccc(/C=N/NS(=O)(=O)c2ccccc2)cc1)c1ccccc1", "note": "(stereo not drawn)", "displacement": 4}, {"smiles": "Cc1cc(C=C2C(=O)NC(=O)NC2=O)c(C)n1-c1ccc(Cl)cc1", "displacement": 106}, {"smiles": "CC(=O)N1C(=S)NC(=O)/C1=C\\c1cccnc1", "displacement": 93.4}, {"smiles": "CC(C)c1ccccc1OCCCN1CCOCC1", "displacement": -6}, {"smiles": "O=C(Nc1ccc(-c2nc3ncccc3o2)cc1)c1ccc(-c2cccc(Cl)c2)o1", "displacement": 14.3}, {"smiles": "O=Cc1cccc(OCc2ccccc2F)c1", "displacement": -0.4}, {"smiles": "COc1ccc(Cl)cc1NC(=O)C1=C(C)NC(=S)NC1c1ccc(F)cc1", "note": "(stereo not drawn)", "displacement": 11.9}, {"smiles": "O=C(O)CSc1nnc2c(n1)[nH]c1ccccc12", "displacement": 3.1}, {"smiles": "COc1cc(/C=C2\\SC(=S)N(NC(=O)c3ccccc3Br)C2=O)ccc1O", "displacement": -21.3}, {"smiles": "COc1cc(NC(=O)CCCOc2ccc(Cl)cc2Cl)c(OC)cc1Cl", "displacement": 0.2}, {"smiles": "O=C(c1ccccc1)N1CCN(Cc2cccc(Oc3ccccc3)c2)CC1", "displacement": -8.8}, {"smiles": "NC1=NC(=O)/C(=C\\c2ccc(S(=O)(=O)O)cc2)S1", "displacement": 12.8}, {"smiles": "COc1ccc(Cn2c(O)c(/C=C3\\C=CC=N3)c(=O)[nH]c2=O)cc1", "displacement": 12.5}, {"smiles": "Cc1ccc(OCC(=O)N/N=C\\c2ccc(-c3ccc([N+](=O)[O-])cc3)o2)cc1", "displacement": 116}, {"smiles": "O=C1/C(=C/c2ccc(I)o2)SC(=S)N1c1cccc(C(F)(F)F)c1", "displacement": 55.7}, {"smiles": "COc1ccc(CC(=O)N2CCN(c3cccc(Cl)c3)CC2)cc1OC", "displacement": 2}, {"smiles": "Cc1cc(=O)oc2c1c(C)nn2-c1ccc(Br)cc1", "displacement": 2.1}, {"smiles": "COc1ccc(C(C)N(C)CCC(c2ccccc2)c2ccccc2)cc1OC", "note": "(stereo not drawn)", "displacement": 5.7}, {"smiles": "CCOc1ccccc1/C=C1/SC(NC(C)=O)=NC1=O", "displacement": 12.9}, {"smiles": "Cc1nn(-c2ccccc2)c2sc(C(=O)N/N=C/c3cc4c(cc3[N+](=O)[O-])OCO4)cc12", "displacement": -1.4}, {"smiles": "COc1ccc(C(=O)Nc2ccc(Br)c(C)c2)c(OC)c1", "displacement": 14.5}, {"smiles": "CCCNc1nc(OCC(F)(F)F)nc(OCC(F)(F)F)n1", "displacement": 12.4}, {"smiles": "O=C1NC(=O)C(=Cc2ccc(OC(=O)c3cccc([N+](=O)[O-])c3)cc2)C(=O)N1", "displacement": 1.8}, {"smiles": "COCCNC(=O)Cc1ccc(Br)cc1", "displacement": 13.1}, {"smiles": "CCOC(=O)C1=C(c2ccccc2)N=c2s/c(=C\\c3ccc(O)c(OC)c3)c(=O)n2C1c1ccc(OC)cc1", "note": "(stereo not drawn)", "displacement": 104}, {"smiles": "CCC(C)NC(=O)C(=O)NCCc1ccccc1", "note": "(stereo not drawn)", "displacement": 5.5}, {"smiles": "O=C(Nc1ccc2oc(-c3ccccc3)nc2c1)c1ccc(-c2ccc([N+](=O)[O-])cc2)o1", "displacement": 22.1}, {"smiles": "COc1ccc(C(=O)/C=C/c2ccc(-c3ccccc3[N+](=O)[O-])o2)cc1", "displacement": 13.8}, {"smiles": "O=C(CSCC(=O)Nc1cccc(C(F)(F)F)c1)Nc1ccccc1", "displacement": -10.4}, {"smiles": "Cc1ccc(-n2c(C)cc(C=C3C(=O)NC(=S)NC3=O)c2C)cc1C", "displacement": 0.1}, {"smiles": "Cc1cc(/C=C2\\C(=O)NC(=O)N(c3ccc4c(c3)OCO4)C2=O)c(C)n1-c1ccccc1", "displacement": 16.1}, {"smiles": "O=C(CCCC(=O)OCC(F)(F)C(F)F)Nc1nccs1", "displacement": 9.8}, {"smiles": "CCc1cccc(C)c1NC1C=CS(=O)(=O)C1", "note": "(stereo not drawn)", "displacement": 52.3}, {"smiles": "Brc1ccc2c(c1)Nc1nc3nonc3nc1N2", "displacement": 3.9}, {"smiles": "Clc1ccc(Nc2nc(-c3ccncc3)nc3ccccc23)cc1", "displacement": 109}, {"smiles": "COc1cc(/C=C2/SC(=S)N(CCC(=O)O)C2=O)cc(Br)c1O", "displacement": -13.7}, {"smiles": "O=C(/C=C/c1cccc([N+](=O)[O-])c1)Nc1ccc(-c2nc3ccccc3o2)cc1", "displacement": -5.2}, {"smiles": "CCCCOc1ccc(C(=O)Nc2ccc(-c3nc4ncccc4o3)cc2)cc1", "displacement": 10.6}, {"smiles": "N#Cc1c(-c2ccccc2)cc(-c2ccc(Br)cc2)nc1N", "displacement": 8.8}, {"smiles": "COC(=O)C(Cc1ccccc1)NC(=O)CCN1C(=O)c2cccc3cccc(c23)C1=O", "note": "(stereo not drawn)", "displacement": 15}, {"smiles": "O=C(c1ccc(Cl)cc1Cl)N1CCN(c2nc3ccc([N+](=O)[O-])cc3s2)CC1", "displacement": 100}, {"smiles": "COCC(=O)Nc1ccc2ccccc2c1", "displacement": -2.7}, {"smiles": "Cc1cc(C)nc(NS(=O)(=O)c2ccc(N/C=C\\C(=O)c3ccc4ccccc4c3)cc2)n1", "displacement": 14.7}, {"smiles": "O=C(COc1ccc(Cl)cc1Cl)N1CCN(C(=O)COc2ccc(Cl)cc2Cl)CC1", "displacement": 2}, {"smiles": "COc1ccc(C2=C/C(=C\\c3ccc(OC)c([N+](=O)[O-])c3)C(=O)O2)cc1", "displacement": 2.7}, {"smiles": "O=C(NN1C(=O)/C(=C/c2ccc(O)c(O)c2)SC1=S)c1ccccc1Br", "displacement": 73}, {"smiles": "Cc1cc(/C=C2\\C(=O)NC(=S)N(c3ccc(Br)cc3)C2=O)c(C)n1C", "displacement": -2.4}, {"smiles": "COc1cc(C(=O)N2CCN(C)CC2)c([N+](=O)[O-])cc1OC", "displacement": -0.1}, {"smiles": "O=C(Nc1ccc(-c2nc3ccccc3[nH]2)cc1)c1cccs1", "displacement": -7.9}, {"smiles": "COc1ccc(/C=C/C(=O)NC(=S)Nc2ccc(I)cc2)cc1", "displacement": 14.3}, {"smiles": "COc1cc(/C=C2\\SC(=S)N(C)C2=O)cc(Br)c1O", "displacement": -47.9}, {"smiles": "O=C1CCCCC1Oc1ccc2c(-c3ccccc3)cc(=O)oc2c1", "note": "(stereo not drawn)", "displacement": -9.6}, {"smiles": "O=C(COc1ccc([N+](=O)[O-])cc1)Nc1ccc2nn(-c3ccc(F)cc3)nc2c1", "displacement": 9}, {"smiles": "Cc1no[n+]([O-])c1COc1ccc(C=C2C(=O)NC(=O)NC2=O)cc1", "displacement": 2.5}, {"smiles": "CCn1nnnc1-c1ccc(OC)c(S(=O)(=O)Nc2ccc(Br)cc2)c1", "displacement": 58.3}, {"smiles": "O=C(CN1C(=O)c2ccccc2C1=O)Nc1cc(Cl)ccc1C(=O)O", "displacement": -6.4}, {"smiles": "O=C1c2cccc3c(N4CCCCC4)ccc(c23)C(=O)N1c1ccc(Cl)cc1", "displacement": 5.7}, {"smiles": "N#Cc1c(-c2cccc(Br)c2)c(C#N)c2nc3ccccc3n2c1N", "displacement": 109}, {"smiles": "Cn1c(/C=C/c2cn(Cc3ccccc3)c3ccccc23)nc2ccccc2c1=O", "displacement": 17.3}, {"smiles": "CCOC(=O)c1ccc(N2C(=O)NC(=O)/C(=C/c3ccc(OC)c(OC)c3)C2=O)cc1", "displacement": -4.2}, {"smiles": "CC(=O)N(c1ccccc1)c1nnc(C)s1", "displacement": -0.3}, {"smiles": "N#C/C(=C\\c1ccco1)c1nc(-c2ccccc2)cs1", "displacement": 58.3}, {"smiles": "CC(=NCCc1ccccc1)c1c(C(F)(F)F)[nH]n(-c2nc3ccccc3s2)c1=O", "displacement": -8.3}, {"smiles": "COc1cc2c(C)nc3c(c(C)nn3-c3ccccc3)c2cc1OC", "displacement": 59.5}, {"smiles": "O=C1C(=O)N(c2ccccc2Br)C(=O)N1c1cccc(Cl)c1", "displacement": 5.7}, {"smiles": "CCCOc1ccccc1/C=C1\\N=C(c2ccccc2)OC1=O", "displacement": 64}, {"smiles": "COc1ccc(C/C(N)=N/OC(=O)c2cccs2)cc1", "displacement": 8.1}, {"smiles": "Cc1ccc(-c2nc3ccccc3o2)cc1NC(=O)COc1ccccc1[N+](=O)[O-]", "displacement": -7.1}, {"smiles": "CCOc1cc(-c2ccc(OC)cc2)[o+]c2c1ccc1ccccc12", "displacement": 6.2}, {"smiles": "O=C(COc1ccc(Cl)cc1Br)Nc1ccc2c(c1)OCCO2", "displacement": 1.8}, {"smiles": "O=C(N=Nc1c(O)[nH]c2ccc([N+](=O)[O-])cc12)c1ccc2c(c1)OCO2", "displacement": 75.1}, {"smiles": "Cc1cc2c(nc3s/c(=C/c4ccccc4)c(=O)n32)c(Br)c1C", "displacement": -4.6}, {"smiles": "CC1(C)CC(=O)c2cnc(NC(=O)Cc3ccc(Cl)cc3)nc2C1", "displacement": -0.2}]}]}
